Several values for one entry are separate records, joined by “and”; a condition that tells them apart may be missing. Identical values can stand only once. Inconclusive results are not listed. Where a call stands in place of a potency, no number is given. Activity calls are given as the source filed them. Calls follow the shape of the dose curve; as a rule, active = well fitted inhibition curve with a large enough effect; inconclusive = small, poorly fitted or top-dose-only effect; inactive = no such curve, though single readings can be large or run the other way.
Target: RecQ-like DNA helicase BLM (Homo sapiens) (UniProt P54132)
Sequence (P54132 whole entry, looked up): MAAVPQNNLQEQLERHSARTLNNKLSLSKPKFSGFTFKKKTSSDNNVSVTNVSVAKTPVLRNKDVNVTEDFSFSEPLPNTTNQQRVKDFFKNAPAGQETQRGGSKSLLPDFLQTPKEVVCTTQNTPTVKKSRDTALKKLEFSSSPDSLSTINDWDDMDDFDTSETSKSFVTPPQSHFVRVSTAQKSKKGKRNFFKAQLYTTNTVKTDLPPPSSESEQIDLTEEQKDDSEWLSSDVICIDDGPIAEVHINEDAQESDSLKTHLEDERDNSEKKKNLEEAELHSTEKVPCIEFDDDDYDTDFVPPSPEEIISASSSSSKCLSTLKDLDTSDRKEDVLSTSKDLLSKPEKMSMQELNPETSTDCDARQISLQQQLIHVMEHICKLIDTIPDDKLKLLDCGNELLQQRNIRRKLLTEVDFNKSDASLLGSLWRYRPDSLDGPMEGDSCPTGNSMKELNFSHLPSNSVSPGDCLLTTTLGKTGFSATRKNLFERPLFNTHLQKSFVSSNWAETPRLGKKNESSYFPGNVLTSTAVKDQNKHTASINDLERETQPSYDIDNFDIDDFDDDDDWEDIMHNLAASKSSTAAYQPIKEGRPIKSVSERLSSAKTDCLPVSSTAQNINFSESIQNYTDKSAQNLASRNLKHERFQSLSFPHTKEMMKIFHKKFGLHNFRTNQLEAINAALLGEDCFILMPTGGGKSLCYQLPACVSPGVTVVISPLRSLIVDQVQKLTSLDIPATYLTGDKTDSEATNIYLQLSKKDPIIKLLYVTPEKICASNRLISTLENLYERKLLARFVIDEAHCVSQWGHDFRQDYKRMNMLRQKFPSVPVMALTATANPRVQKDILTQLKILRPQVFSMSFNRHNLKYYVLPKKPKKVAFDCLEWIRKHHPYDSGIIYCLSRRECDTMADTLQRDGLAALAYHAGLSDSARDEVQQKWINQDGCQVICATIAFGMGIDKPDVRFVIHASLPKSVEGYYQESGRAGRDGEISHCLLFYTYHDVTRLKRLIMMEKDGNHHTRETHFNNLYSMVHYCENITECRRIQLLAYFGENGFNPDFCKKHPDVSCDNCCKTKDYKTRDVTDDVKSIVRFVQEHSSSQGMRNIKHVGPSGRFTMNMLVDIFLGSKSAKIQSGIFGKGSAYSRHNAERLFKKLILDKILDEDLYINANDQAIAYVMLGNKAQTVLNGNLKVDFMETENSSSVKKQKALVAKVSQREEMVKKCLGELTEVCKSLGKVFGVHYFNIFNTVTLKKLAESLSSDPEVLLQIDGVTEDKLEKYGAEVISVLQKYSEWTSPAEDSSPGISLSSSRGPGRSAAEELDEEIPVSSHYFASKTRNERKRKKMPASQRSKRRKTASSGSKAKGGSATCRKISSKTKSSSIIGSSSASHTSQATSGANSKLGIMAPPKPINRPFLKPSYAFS
Assay: qHTS for Inhibitors of Bloom's syndrome helicase (BLM): Helicase DNA unwinding fluorescent orthogonal confirmatory assay for SAR
Conditions: fluorescence, orthogonal confirmation; series mostly up to 55.6 µM
Method in brief: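 Purified BLM unwound a fluorescently labelled DNA substrate at room temperature in pH 7.5 Tris buffer with 2mM ATP and 2mM MgCl2. Products were resolved on native 15% gels. Loss of single-stranded product band, normalised to no-inhibitor and no-enzyme controls, indicates inhibition.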

Row | Structure (SMILES) | Potency
1 | O=C(Nc1ccc(Cl)c(Cl)c1)Nc1cccc(-c2ccncc2)n1 | 3.98 µM (active)
2 | O=C(Nc1ccc(Cl)c([N+](=O)[O-])c1)Nc1nnc(-c2ccncc2)s1 | 1 µM (active)
3 | Nc1cc(NC(=O)Nc2nnc(-c3ccncc3)s2)ccc1Cl | 11.2 µM (active)
4 | S=C(Nc1ccc(Cl)c(Cl)c1)Nc1nnc(-c2ccncc2)s1 | 3.98 µM (active)
5 | O=C(Nc1ccc(-c2nc3ccccc3[nH]2)cc1)Nc1ccc2c(c1)CCCO2 | inactive
6 | O=C(NCc1ccccc1)Nc1nnc(-c2ccncc2)s1 | inactive
7 | O=C(Nc1ccccc1)Nc1nnc(-c2ccncc2)s1 | inactive
8 | CC(=O)c1ccc(NC(=O)Nc2nnc(-c3ccncc3)s2)cc1 | inactive
9 | O=C(Nc1ccc2ccccc2c1)Nc1nnc(-c2ccc(O)cc2)s1 | inactive
10 | O=C(Nc1ccc2ccccc2c1)Nc1nnc(-c2ccncc2)s1 | 10 µM (active)
11 | Cc1cc(NC(=O)Nc2nnc(C3CCCCC3)s2)ccc1Cl | inactive
12 | Cc1cc(NC(=O)Nc2nnc(C3CCCCC3)s2)ccc1F | inactive
13 | O=C(Nc1ccc(Cl)c(C(F)(F)F)c1)Nc1nnc(-c2cccnc2)s1 | 3.16 µM (active)
14 | N#Cc1cc(NC(=O)Nc2cccc(-c3ccncc3)n2)ccc1Cl | 0.631 µM (active)
15 | O=C(Nc1ccc(-n2ccnc2)c(F)c1)Nc1nnc(-c2ccncc2)s1 | 10 µM (active)
16 | O=C(Nc1ccc(-c2nc3ccccc3[nH]2)cc1)Nc1ccc2c(c1)OCCO2 | inactive
17 | O=C(Cc1nnc(-c2ccncc2)s1)Nc1ccc(F)c(C(F)(F)F)c1 | inactive
18 | N#Cc1cc(NC(=O)Nc2nnc(-c3ccncc3)s2)ccc1Cl | 0.398 µM (active)

Row | Structure (SMILES) | Potency
19 | O=C(Nc1ccc2sccc2c1)Nc1nnc(-c2cccnc2)s1 | 10 µM (active)
20 | O=C(Nc1ccc(F)c(C(F)(F)F)c1)Nc1nnc(C2CCCCC2)s1 | inactive
21 | O=C(Nc1ccc(-c2cn[nH]c2)c(C(F)(F)F)c1)Nc1nnc(-c2ccncc2)s1 | 15.8 µM (active)
22 | O=C(Nc1ccc(Cl)c(Cl)c1)Nc1nnc(-c2ccncc2)s1 | 1.58 µM (active)
23 | O=C(Nc1ccc2ccccc2c1)Nc1nnc(-c2ccncc2)o1 | inactive
24 | O=C(Nc1cccc(C(=O)O)c1)Nc1nnc(-c2ccncc2)s1 | inactive
25 | COc1ccccc1CNC(=O)Nc1nnc(-c2ccncc2)s1 | inactive
26 | O=S(=O)(Cc1ccc(Cl)c(Cl)c1)Nc1nnc(-c2ccncc2)s1 | inactive
27 | COc1ccc(-c2nnc(NC(=O)Nc3ccc4ccccc4c3)s2)cc1OC | inactive
28 | O=C(Nc1ccc(Br)c(Br)c1)Nc1nnc(-c2ccncc2)s1 | 5.01 µM (active)
29 | Cc1cc(NC(=O)Nc2cccc(-c3ccncc3)n2)ccc1Cl | 4.47 µM (active) and 3.55 µM (active)
30 | N#Cc1cc(NC(=O)Nc2nnc(-c3ccncc3)s2)ccc1F | 1.41 µM (active)
31 | S=C(Nc1ccc(Cl)c(Cl)c1)Nc1nnc(-c2ccncc2)o1 | inactive
32 | CCOc1ccc(NC(=O)Nc2ccc(-c3nc4ccccc4[nH]3)cc2)cc1 | inactive
33 | O=C(Nc1ccc(F)c(C(F)(F)F)c1)Nc1ccc(-c2ccncc2)s1 | inactive
34 | O=C(Nc1ccc2ccccc2c1)Nc1nnc(-c2ccccc2)s1 | inactive
35 | O=C(Nc1ccc(-n2cncn2)c(F)c1)Nc1nnc(-c2ccncc2)s1 | 14.1 µM (active)
